Inconclusive results are not listed. Where a call stands in place of a potency, no number is given. Calls of active or inactive are those of the source. Calls come from the whole dose curve; as a rule, active = well fitted inhibition curve with a large enough effect; inconclusive = small, poorly fitted or top-dose-only effect; inactive = flat fitted curve, though single readings scatter.
Potency is the fitted concentration of half-maximal effect.

The test system of one assay is CP315. The experiment in a line: qHTS profiling for inhibitors of Plasmodium falciparum proliferation (AID 504749). Note: nearly all actives have a fitted effect of over 60% in size. Particulars: P. falciparum in erythrocytes, SYBR Green DNA, 72 h; series mostly up to 12.8 µM. Summed up: (§1)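 Quantitative HTS: compounds pinned into medium, infected erythrocytes added (0.3% parasitemia, 2.5% hematocrit), 72 h culture at 37 C under 5% CO2. Saponin/Triton lysis with SYBR Green I, overnight RT, then fluorescence read.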
Regarding `CCO[C@H]1O[C@@H]([C@H](COCc2ccccc2)OCc2ccccc2)[C@@H](OCc2ccccc2)[C@H]1O`, the Potency entry was “inactive”.

As for `COc1cc(N[C@@H](C)CCCN)c2ncccc2c1`, the Potency is 5.73 µM (active).

Take `C=Cc1c(C)c2cc3nc(cc4[nH]c(cc5nc(cc1[nH]2)C(C)=C5CCC(=O)O)c(CCC(=O)OC)c4C)[C@@]1(C)C3=CC=C(C(=O)OC)[C@H]1C(=O)OC` (tested in a mixture with another compound): the Potency entry was “inactive”.

With `O=C(OC[C@@H](O)CO)c1ccccc1Nc1ccnc2cc(Cl)ccc12`, the Potency result was “inactive”.

As to `COc1ccc2c(c1)N(C[C@@H](C)CN(C)C)c1ccccc1S2`, the Potency result is “inactive”.

With `CCC(=O)[C@@]1(C)[C@H](C)C[C@@H]2[C@@H]3CCC4=CC(=O)C=C[C@@]4(C)[C@H]3[C@H](O)C[C@]21C`, the Potency entry was “inactive”.

As for `CCC(C)(C)C(=O)O[C@@H]1C[C@H](C)C=C2C=C[C@H](C)[C@@H](CC[C@H]3C[C@@H](O)CC(=O)O3)[C@H]21`, the Potency result is “inactive”.

Consider `CCN(CC)[C@@H](C)CN1c2ccccc2Sc2ccccc21`, for which the Potency entry is “inactive”.

As for `CC=C(/C(=C/C)c1ccc(O)cc1)c1ccc(O)cc1`, the Potency result is “inactive”.

Regarding `CC1(C)S[C@@H]2[C@H](NC(=O)[C@@H](N)c3ccccc3)C(=O)N2[C@H]1C(=O)O[C@H]1OC(=O)c2ccccc21`, the Potency result is “inactive”.

Another assay concerns CP325. The assay is described as above. Particulars: P. falciparum in erythrocytes, SYBR Green DNA, 72 h; series mostly up to 12.8 µM. Summed up: as §1
`CCO[C@H]1O[C@@H]([C@H](COCc2ccccc2)OCc2ccccc2)[C@@H](OCc2ccccc2)[C@H]1O`: the Potency result was “inactive”.

Regarding `COc1cc(N[C@@H](C)CCCN)c2ncccc2c1`, the Potency was 2.03 µM (active).

Turning to `C=Cc1c(C)c2cc3nc(cc4[nH]c(cc5nc(cc1[nH]2)C(C)=C5CCC(=O)O)c(CCC(=O)OC)c4C)[C@@]1(C)C3=CC=C(C(=O)OC)[C@H]1C(=O)OC` (tested in a mixture with another compound), the Potency entry is “inactive”.

Regarding `O=C(OC[C@@H](O)CO)c1ccccc1Nc1ccnc2cc(Cl)ccc12`, the Potency result is “inactive”.

`CO[C@]1(NC(=O)[C@H](C(=O)O)c2ccc(O)cc2)C(=O)N2C(C(=O)O)=C(CSc3nnnn3C)CO[C@H]21`: the Potency entry is “inactive”.

For the molecule `COc1ccc2c(c1)N(C[C@@H](C)CN(C)C)c1ccccc1S2`, the Potency result was “inactive”.

Take `CCC(=O)[C@@]1(C)[C@H](C)C[C@@H]2[C@@H]3CCC4=CC(=O)C=C[C@@]4(C)[C@H]3[C@H](O)C[C@]21C`: the Potency entry was “inactive”.

On to `CCC(C)(C)C(=O)O[C@@H]1C[C@H](C)C=C2C=C[C@H](C)[C@@H](CC[C@H]3C[C@@H](O)CC(=O)O3)[C@H]21`, for which the Potency result was “inactive”.

With `CCN(CC)[C@@H](C)CN1c2ccccc2Sc2ccccc21`, the Potency entry is “inactive”.

For `CC=C(/C(=C/C)c1ccc(O)cc1)c1ccc(O)cc1`, the Potency entry was “inactive”.

Regarding `CC1(C)S[C@@H]2[C@H](NC(=O)[C@@H](N)c3ccccc3)C(=O)N2[C@H]1C(=O)O[C@H]1OC(=O)c2ccccc21`, the Potency result was “inactive”.

The subject of the next assay is CP329. The description is as above. Particulars: P. falciparum in erythrocytes, SYBR Green DNA, 72 h; series mostly up to 12.8 µM. Summed up:
as §1
Turning to `CCO[C@H]1O[C@@H]([C@H](COCc2ccccc2)OCc2ccccc2)[C@@H](OCc2ccccc2)[C@H]1O`, the Potency result was “inactive”.

With `COc1cc(N[C@@H](C)CCCN)c2ncccc2c1`, the Potency is 3.61 µM (active).

`C=Cc1c(C)c2cc3nc(cc4[nH]c(cc5nc(cc1[nH]2)C(C)=C5CCC(=O)O)c(CCC(=O)OC)c4C)[C@@]1(C)C3=CC=C(C(=O)OC)[C@H]1C(=O)OC` (tested in a mixture with another compound): the Potency entry is “inactive”.

On to `O=C(OC[C@@H](O)CO)c1ccccc1Nc1ccnc2cc(Cl)ccc12`, for which the Potency result was “inactive”.

`CO[C@]1(NC(=O)[C@H](C(=O)O)c2ccc(O)cc2)C(=O)N2C(C(=O)O)=C(CSc3nnnn3C)CO[C@H]21`: the Potency entry was “inactive”.

On to `COc1ccc2c(c1)N(C[C@@H](C)CN(C)C)c1ccccc1S2`, for which the Potency result was “inactive”.

Turning to `CCC(=O)[C@@]1(C)[C@H](C)C[C@@H]2[C@@H]3CCC4=CC(=O)C=C[C@@]4(C)[C@H]3[C@H](O)C[C@]21C`, the Potency entry was “inactive”.

As for `CCC(C)(C)C(=O)O[C@@H]1C[C@H](C)C=C2C=C[C@H](C)[C@@H](CC[C@H]3C[C@@H](O)CC(=O)O3)[C@H]21`, the Potency entry was “inactive”.

Turning to `CCN(CC)[C@@H](C)CN1c2ccccc2Sc2ccccc21`, the Potency result was “inactive”.

In the case of `COC(=O)[C@@H]1[C@@H]2C[C@H]3c4[nH]c5cc(OC)ccc5c4CCN3C[C@@H]2C[C@H](OC(=O)/C=C\c2cc(OC)c(OC)c(OC)c2)[C@H]1OC`, the Potency entry is “inactive”.

As for `CC=C(/C(=C/C)c1ccc(O)cc1)c1ccc(O)cc1`, the Potency result is “inactive”.

Consider `CC1(C)S[C@@H]2[C@H](NC(=O)[C@@H](N)c3ccccc3)C(=O)N2[C@H]1C(=O)O[C@H]1OC(=O)c2ccccc21`, for which the Potency entry was “inactive”.

For a further assay, the system named is CP335. The description is as above. Particulars: P. falciparum in erythrocytes, SYBR Green DNA, 72 h; series mostly up to 12.8 µM. Summed up: as §1
Consider `CCO[C@H]1O[C@@H]([C@H](COCc2ccccc2)OCc2ccccc2)[C@@H](OCc2ccccc2)[C@H]1O`, for which the Potency result was “inactive”.

For the molecule `COc1cc(N[C@@H](C)CCCN)c2ncccc2c1`, the Potency was 4.05 µM (active).

Take `C=Cc1c(C)c2cc3nc(cc4[nH]c(cc5nc(cc1[nH]2)C(C)=C5CCC(=O)O)c(CCC(=O)OC)c4C)[C@@]1(C)C3=CC=C(C(=O)OC)[C@H]1C(=O)OC` (tested in a mixture with another compound): the Potency was 3.79 µM (active).

As to `O=C(OC[C@@H](O)CO)c1ccccc1Nc1ccnc2cc(Cl)ccc12`, the Potency result is “inactive”.

Take `CO[C@]1(NC(=O)[C@H](C(=O)O)c2ccc(O)cc2)C(=O)N2C(C(=O)O)=C(CSc3nnnn3C)CO[C@H]21`: the Potency entry was “inactive”.

Take `COc1ccc2c(c1)N(C[C@@H](C)CN(C)C)c1ccccc1S2`: the Potency entry was “inactive”.

As to `CC=C(/C(=C/C)c1ccc(O)cc1)c1ccc(O)cc1`, the Potency result is “inactive”.

With `CC1(C)S[C@@H]2[C@H](NC(=O)[C@@H](N)c3ccccc3)C(=O)N2[C@H]1C(=O)O[C@H]1OC(=O)c2ccccc21`, the Potency entry was “inactive”.

The values above are taken from PubChem BioAssay (NCATS).
